Compound activity as filed in PubChem.
A selection: hits, their analogues and other compounds. The true share with any hit is near 8.7%.
JMJD2A Tudor: blocks the human JMJD2A Tudor domain; O75164; AlphaScreen JMJD2A-Tudor / H3K4me3 peptide binding; Potency, µM (series often up to 114 µM), inactives show at the top dose activity change, negative = inhibition, hits mostly inhibitors; 390,000 tested, 4.4% active; AID 504339; also: % is scaled to controls: 0 for no effect and ±100 for the full control effect; nearly all actives have a fitted effect of over 50% in size
G9a inh: blocks human histone lysine methyltransferase G9a. Potency, µM (series often up to 102 µM), for inactives: top-dose activity, negative = inhibition, usual class: inhibitors. AID 504332. G9a H3K9 monomethylation, AlphaScreen, 2 h. 350,000 tested, 8.8% active. Q96KQ7; also: % is scaled to controls: 0 for no effect and ±100 for the full control effect; nearly all actives have a fitted effect of over 75% in size
Target sequence (Q96KQ7 913-1193 limits assumed): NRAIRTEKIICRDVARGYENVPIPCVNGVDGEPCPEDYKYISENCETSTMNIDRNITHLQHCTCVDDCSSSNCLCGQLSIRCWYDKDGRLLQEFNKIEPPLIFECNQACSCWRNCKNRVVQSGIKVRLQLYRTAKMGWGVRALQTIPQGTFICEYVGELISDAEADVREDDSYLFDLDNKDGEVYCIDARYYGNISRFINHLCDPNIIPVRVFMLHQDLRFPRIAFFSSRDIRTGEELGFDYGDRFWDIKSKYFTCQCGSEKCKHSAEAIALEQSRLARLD
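Quantitative HTS format: methyltransferase activity on a biotin-tagged H3K9 peptide is measured by AlphaScreen, using a rabbit anti-monomethyl-H3K9 antibody with streptavidin donor and anti-IgG acceptor beads. Final levels are 20 nM enzyme, 500 nM peptide, 20 uM SAM; 2 h RT.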
12-LOX inh: ALOX12 (human) lipoxygenase inhibition; 580,000 tested, 1.1% active; Potency, µM (highest dose often 108 µM), for the others: at the top dose activity change, negative = inhibition, actives largely listed as inhibitors; purified 12hLO, xylenol orange hydroperoxide absorbance; also: % is scaled to controls: 0 for no effect and ±100 for the full control effect
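Hydroperoxide product was detected by ferrous iron/xylenol orange as the 573 to 405 nm absorbance ratio. Arachidonic acid at 40 uM (final) was turned over for 30 min at room temperature by 150 nM human 12hLO, pH 7.0 Hepes buffer, after 15 min compound preincubation.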
HP1b binding inh: blocks HP1-beta chromodomain binding to methylated histone tails. AlphaScreen HP1-beta / biotin-H3K9me3 peptide binding. Potency, µM (top dose mostly 114 µM), for inactives: top-dose activity change, negative = inhibition, usual class: inhibitors. 390,000 tested, 0.56% active. AID 540317. P83916; also: nearly all actives have a fitted effect of over 70% in size
Target sequence (P83916 whole entry, looked up): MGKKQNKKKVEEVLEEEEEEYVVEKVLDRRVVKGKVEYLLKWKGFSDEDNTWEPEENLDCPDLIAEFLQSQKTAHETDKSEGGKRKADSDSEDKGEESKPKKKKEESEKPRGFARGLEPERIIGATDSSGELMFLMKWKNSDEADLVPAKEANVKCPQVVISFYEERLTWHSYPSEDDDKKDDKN
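Compound inhibition of the preformed complex between 50 nM HP1-beta and 50 nM biotinylated H3K9me3 peptide was read by AlphaScreen. Buffer was PBS pH 7.4 with 0.01% Tween-20. Incubations ran 30 min at room temperature, with 10 ug/mL donor/acceptor beads.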
Sfp inh: blocks B. subtilis Sfp PPTase activity | Q9F4F7 | Potency, µM, for inactives: largest response in the series, negative = inhibition, actives largely listed as inhibitors | AID 1490 | Biochemical Sfp PPTase activity, qHTS | 310,000 tested, 3.5% active;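 also: the enzyme is Sfp with the accession as filed and its product quenches rhodamine fluorescence; 0% = enzyme reaction without inhibitor and -100% = no enzyme wells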
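With Hepes-Na pH 7.6 buffer containing 10 mM MgCl2, Sfp (15 nM) modified BHQ-2-YbbR (12.5 uM) using rhodamine-CoA (5 uM). Two reads 30 minutes apart at 525/598 nm yielded each well's rate.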
BAZ2B inh: blocks human BAZ2B. Q9UIF8. AlphaScreen BAZ2B-H3K14Ac peptide displacement. Potency, µM (highest dose often 114 µM), without a hit: at the highest dose activity change, negative = inhibition, most hits filed as inhibitors. 360,000 tested, 4.4% active; also: % is scaled to controls: 0 for no effect and ±100 for the full control effect; nearly all actives have a fitted effect of over 60% in size
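BAZ2B 50 nM plus b-H3(5-23)K14Ac 50 nM, PBS pH 7.4/0.01% Tween-20, 30 min RT; compound added (max 110 uM), 30 min RT; streptavidin donor/Ni-chelate acceptor beads 10 ug/mL final, 20 min dark; AlphaScreen read.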
An asterisk follows results filed as active; i = inactive; ? = inconclusive; . = no result given; ! = not active in a repeat; [ ] = another dose, or the depositor's remark. Calls follow the shape of the dose curve; as a rule, active = well fitted curve in the direction sought with a large enough effect; inconclusive = small, poorly fitted or top-dose-only effect, or another doubt; inactive = no such curve, though single readings can be large; an effect the other way counts as inactive or inconclusive. Potency is read from the fitted curve at half-maximal effect.

SMILES | JMJD2A Tudor | G9a inh | 12-LOX inh | HP1b binding inh | Sfp inh | BAZ2B inh
C[C@@H](O)[C@@H]1NC(=O)c2cc([N+](=O)[O-])cc(I)c2NCC[C@@H](C(N)=O)NC(=O)CNC1=O | -21% | 50µM* | ? | 25% | -6% | -4%
COc1ccc2c(C)c(CC(=O)NCc3ccco3)c(=O)oc2c1OC | . | . | -11% | . | . | .
COc1ccc(Br)cc1CN1CCN(C(=O)c2ccco2)CC1 | 7.1µM* | 10µM* | 0.5µM* | 32µM* | ? | 28µM*
Cc1oc(-c2nc(C#N)c(NCc3cccnc3)o2)cc1S(=O)(=O)N(C)c1ccccc1 | . | . | 12% | . | . | .
COCCNC(=O)[C@@H]1C[C@H](Oc2ccccc2)CN1C(=O)c1cccc(C)c1 | . | . | 9% | . | . | .
CCc1cccc(C)c1NS(=O)(=O)c1ccc(-c2cnc(C3CC3)o2)cc1 | . | . | -3% | . | . | .
CCOC(=O)c1noc2nc(C)n(CC(=O)Nc3cc(Cl)c(OC)cc3OC)c(=O)c12 | . | . | -12% | . | . | .
COc1ccc(C2=NN(c3nc4ccccc4s3)C(=O)/C2=C\N(C)C)cc1 | -22% | 9%[59 µM] | 22µM* | 10% | -6% | 3%
CCC(=O)NC(c1cccc([N+](=O)[O-])c1)c1c(O)ccc2ccccc12 (stereo unspecified) | -13% | -26% | -23% | 24% | 5% | -14%
CCC(C)NC(=O)c1ccccc1NC(=O)C1COc2ccccc2O1 (stereo unspecified) | -13% | 2% | 0% | 32% | 9% | -2%
Oc1c(Cl)cc(Cl)cc1C=Nc1ccc(F)c(Cl)c1 | . | . | -54% | . | . | .
Cc1cc(C(=O)NNC(=O)COc2ccccc2Cl)n[nH]1 | 12% | 79µM* | -2% | 29% | -5% | 4%
CC(Oc1ccccc1)C(=O)OCc1nc(N)nc(N)n1 (stereo unspecified) | . | . | -18% | . | . | .
O=C1NC(=O)/C(=C/c2ccc(-c3cccc([N+](=O)[O-])c3)o2)S1 | ? | . | -53% | -8% | 89µM* | ?
Oc1ccc(NC(=S)Nc2ccc(F)cc2)cc1 | -7% | 6%[59 µM] | ? | 45% | -12% | -18%
COc1ccc(/C=C/C(=O)NCC(F)(F)F)cc1 | . | . | 35% | . | . | .
COc1cc(/C=N/N(C)c2ccccc2)cc(Cl)c1O | 25µM* | ? | 16µM* | 22µM* | ? | 45µM*
O=c1oc2ccccc2c(N2CCCCC2)c1CN1CCCC1 | 4% | 11%[59 µM] | 8% | 23% | 14% | 6%
COc1ccc(CCN2C(=O)CC(NC34CC5CC(CC(C5)C3)C4)C2=O)cc1OC (stereo unspecified) | -20% | ? | -17% | 43% | -13% | -17%
Cc1cccc(OCc2n[nH]c(=S)o2)c1 | ? | 10µM* | -26% | 13% | 11% | -39%
C/C=C\C=C/C(=O)Nc1cccc(C2=NOC3(C2)C[C@@H](C(N)=O)N(C(=O)c2ccccc2)C3)c1 (stereo partly specified) | . | ? | . | . | 11µM* | 1%
CC(C)NC(=O)C1CCN(Cc2cccc(Oc3ccccc3)c2)CC1 | 22µM* | . | ? | ? | -13% | ?
COc1cc(NC(=O)[C@H](C)NC(=O)N2CCn3c2nc2ccccc23)cc(OC)c1 | -24% | -11% | 2% | 40% | -1% | 50µM*
O=C(CCC(=O)c1cccs1)OC1CCOC1=O (stereo unspecified) | . | . | 20% | . | . | .
CN(Cc1ccccn1)C(=O)CC1C(=O)NCCN1Cc1ccc(F)cc1Cl (stereo unspecified) | ? | . | 40% | 14% | -21% | 56µM*
SMILES | JMJD2A Tudor | G9a inh | 12-LOX inh | HP1b binding inh | Sfp inh | BAZ2B inh
COc1ccc(C)c2sc(N(CCN(C)C)C(=O)/C=C/c3cccs3)nc12 | ? | . | -13% | 3% | -18% | 35µM*
Cc1cccc(C)c1N1CCN(C(=O)N2CCOCC2)CC1 | ? | 35µM* | -13% | 0% | -27% | -10%
O=C(O)Cc1cn(-c2ccccc2)nc1-c1ccc(Cl)cc1 | 8% | 7% | ? | 23% | 45µM*! | 2%
O=C(Nc1ccccc1OC(F)F)c1ccc2ccccc2n1 | . | . | -32% | . | . | .
C/C(=N/NC(=O)CSc1nc2ccccc2n1C)c1ccco1 | -20% | . | i | 35% | 17% | -10%
Nc1nonc1NN=C1CCCCC1 | -20% | 1% | -1% | 7% | 79µM* | -4%
O=C(N/N=C/c1ccccc1)c1ccc(N2CCOCC2)c([N+](=O)[O-])c1 | -4% | -26%[59 µM] | -14% | 33% | -10% | -37%
O=C(O)c1ccc(COc2cc(Cl)ccc2Cl)s1 | . | . | -3% | . | . | .
c1ccc(CSc2nnc([C@@H]3CCCN3)o2)cc1 | ? | . | 2% | 70% | -18% | 50µM*
CC(=O)Nc1ccc2nc(CN3CCN(Cc4ccc(F)cc4)C(CCO)C3)ccc2c1 (stereo unspecified) | -15% | . | ? | 37% | 79µM* | -7%
CN(CCCc1cnc[nH]1)C(=S)NCCCN(Cc1ccc(Cl)cc1)c1ccc(Br)cn1 | 32µM* | . | . | ? | . | .
CN(C)c1ccc(-c2nc(N(C)Cc3ccco3)c3ccccc3n2)cc1 | . | . | -12% | . | 25µM* | .
CCCn1nc(C(=O)Nc2ccc3nc(N4CCOCC4)sc3c2)ccc1=O | -14% | 50µM* | 1% | 11% | . | -7%
Cc1nn(-c2ccccc2)c(C)c1/C=N/n1cnnc1 | -5%[57.1 µM] | -37% | -11% | 38% | -1% | .
O=C(CCc1c[nH]c2ccccc12)OCC(=O)c1ccccc1 | . | . | 2% | . | . | .
COc1ccc(N2CCN(Cc3nc4c(c(=O)n(C)c(=O)n4C)n3CCc3ccccc3)CC2)cc1 | -19% | 7.9µM* | 13% | 3% | -5% | -3%
Cc1ccc(N/N=C/c2cccc(C(F)(F)F)c2)cc1Cl | . | . | 3.5µM* | . | . | .
O=C(NCCc1c[nH]c2ccccc12)c1cc2ccccc2[nH]1 | . | . | -20% | . | . | .
COc1ccc2[nH]c3c(c2c1)CCNC31CCN(C(=O)c2cc(C)nn2C)CC1 | . | . | -1% | . | . | .
COCCN(C(=O)Cc1cccs1)c1nnc(-c2ccncc2)s1 | -24% | ? | ? | 5% | 7% | 79µM*
Cc1cc(Nc2ccc(Cl)cc2)n2ncnc2n1 | -11% | . | -9% | 46% | -5% | 4%
